Source: PubChem
uPA surface inh = cell surface uPA generation inhibition | cell surface uPA generation assay, qHTS | Potency, µM (series often up to 38.3 µM), for the others: at the highest dose activity change, negative = inhibition, usual class: inhibitors | actives 0.31% (n = 330,000); active = well fitted inhibition curve with a large enough effect; inconclusive = small, poorly fitted or top-dose-only effect; inactive = no such curve, though single readings can be large or run the other way; tested in mouse RAW 264.7 cells; note: potency is the fitted concentration of half-maximal effect; % is set by controls: 0 for no effect and ±100 for the full control effect; nearly all actives have a fitted effect of over 55% in size
Giardia killer = Giardia lamblia killing; Giardia lamblia trophozoite viability; actives 0.15% (n = 340,000); activity change, % at 7.66 µM, hits read low; in the data active = activity change below about -80%; inconclusive = between about -30% and that limit;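 note: parasites exposed to compound for two days anaerobically before the ATP read; % is set by controls: 0 for no effect and ±100 for the full control effect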
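Compounds were tested on trophozoites seeded at 100 cells/well and held 48 hrs at 37 deg C anaerobically. An ATP-based luminescent kit measured the remaining live cells.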
MCF10A rereplic = inducers of DNA re-replication in MCF 10A breast cells; MCF 10A DNA re-replication, Hoechst nuclear intensity, 48 h; AID 624296; Potency, µM (series often up to 46.1 µM), without a hit: at the highest dose activity, positive = re-replication, most hits filed as activators; actives 2.9% (n = 350,000); note: potency is the fitted concentration of half-maximal effect; % of control where 0% means no effect; nearly all actives have a fitted effect of over 50% in size
SW480 rereplic = DNA re-replication induction in SW480 cells. actives 1.8% (n = 340,000). AID 624297. Potency, µM (series often up to 46.1 µM), inactives show at the highest dose re-replication activation, most hits filed as activators. SW480 DNA re-replication, Hoechst DNA content imaging, 48 h; note: potency is the fitted concentration of half-maximal effect; % of control where 0% means no effect; nearly all actives have a fitted effect of over 55% in size
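DNA re-replication was detected as more nuclei of elevated Hoechst intensity after 48 hr exposure to compound (23 nL pinned per well of 250 cells).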
* hit, by the source's call; ? = inconclusive; / = no result shown; [ ] = dose if it differs, or a comment. In the library only some 4.3% were active in any assay of this set; here they are far more common. Unless noted, calls come from the whole dose curve; as a rule, active = well fitted activation curve with a large enough effect; inconclusive = small, poorly fitted or top-dose-only effect; inactive = no such curve, though single readings can be large or run the other way.

SMILES	uPA surface inh	Giardia killer	MCF10A rereplic	SW480 rereplic
CCCCCC(=O)N1CCN(S(=O)(=O)c2ccc3c(c2)OCCO3)CC1	-1.2%	-8.0	12.4%	-1.9%
CCOc1ccc2nc(N3C(=O)CNC3=S)sc2c1	-11.2%	?	?	?
COc1cc(C2CC(c3ccccc3)=NN2c2ccccc2)ccc1OCC(=O)O (configuration not stated)	1.5%	3.5	4.11µM*	16.4µM*
Cc1noc(C)c1NC(=O)N(C)C[C@H]1Oc2ccc(NS(=O)(=O)c3cn(C)cn3)cc2C(=O)N([C@H](C)CO)C[C@@H]1C	9.0%	9.8	-6.1%	-8.6%
O=C(O)c1cc(NC(=O)c2ccccc2F)cc(NC(=O)c2ccccc2F)c1	1.8%	6.0	-0.9%	-1.8%
Cc1nn2c(-c3ccc(S(=O)(=O)N4CCN(CCO)CC4)o3)nnc2c2ccccc12	?	4.4	-0.1%	18.4µM*
CCc1cc2c(COC(=O)c3cc(S(=O)(=O)N4CCOCC4)ccc3F)cc(=O)oc2cc1O	?	-3.3	?	-28.3%
CC(C)(C)NC(=O)CSc1ncnc2c1nnn2Cc1ccccc1Cl	-11.9%	-3.0	14.6µM*	?
CS(=O)(=O)N1CCN(c2ccc(NC(=O)c3ccc(-c4ccc(Cl)cc4)o3)cc2)CC1	/	-0.9	?	0.5%
COc1ccc(Cl)cc1NC(=O)c1cccc(S(=O)(=O)Nc2c(C)n(C)n(-c3ccccc3)c2=O)c1	1.8%	-6.3	-1.2%	-19.0%
CC1CC/C(=C\c2ccc3c(c2)OCO3)C(=O)/C1=C/c1ccc2c(c1)OCO2 (configuration not stated)	-7.7%	-7.8	7.31µM*	?
CCCCCCCCCCCCCCCCCC(=O)OC[C@@H](O)[C@H]1OC[C@H](O)[C@H]1O	/	/	-1.9%	-0.7%
Cc1cc(NC(=O)C(C)SCC(=O)N(C)Cc2c(F)cccc2Cl)no1 (configuration not stated)	-9.2%	-4.8	6.5%	0.1%
C=C1CCN(C(CC(C)C)C(=O)NCc2ccc(OC)cc2)S(=O)(=O)c2ccccc21 (configuration not stated)	/	-22.6	/	/
O=C(O)Cc1sc(Nc2ccc(F)cc2)nc1-c1cccs1	1.0%	-13.2	20.6µM*	16.2%
Nc1nc(SCC(=O)Nc2ccc(C(F)(F)F)cc2)[nH]c(=O)c1NC(=O)c1ccc(F)c(F)c1	2.2%	-16.3	0.6%	-3.5%
Cc1cc2cc(CNC(=S)NCc3ccccc3)ccc2n1C	0.2%	-20.1	13.0%	-2.6%
Nc1c(C(=O)Nc2ccc(Cl)cc2)sc2nc(N3CCOCC3)c3c(c12)CCCC3	-1.0%	-19.4	2.06µM*	15.7%
CC(CCc1ccccc1)NC(=O)C1CCCN(C(=O)c2cc3sccc3n2C)C1 (configuration not stated)	-16.4%	-0.5	5.2%	5.7%
Cn1c(N=Nc2ccc(N3CCOCC3)cc2)[n+](C)c2ccccc21	-8.1%	-4.4	26.4%	13µM*
CCCC(=O)N(c1ccc(OCC)cc1)C1C=CS(=O)(=O)C1 (configuration not stated)	-4.6%	-9.1	3.2%	-3.9%
COc1ccc(CCNC(=O)c2nn(C)c3c2CS(=O)(=O)c2ccccc2-3)cc1OC	?	12.3	?	23.1µM*
S=c1sc2c(Cl)ncnc2n1-c1ccccc1	?	-27.8	2.06µM*	?
COc1ccc(NC(=O)CSc2nnc(Cc3ccccc3)c(=O)n2N)cc1OC	-3.8%	7.1	28.0%	88.2%
OB(O)c1csc2ccccc12	/	15.6	/	/
SMILES	uPA surface inh	Giardia killer	MCF10A rereplic	SW480 rereplic
C[C@H]1CN([C@@H](C)CO)C(=O)c2cccc(NS(=O)(=O)c3ccc(Cl)cc3)c2O[C@@H]1CN(C)CC1CCCCC1	8.0%	-2.0	-1.8%	1.0%
COc1ccc(C(C[N+](=O)[O-])C2(c3ccc(OC)c(OC)c3)C(=O)c3ccccc3C2=O)cc1 (configuration not stated)	-13.7%	-26.4	?	3.26µM*
CC1(C)Cc2c(C#N)c(NCCN3CCOCC3)nc(-c3ccco3)c2CO1	3.9%	-1.4	23.1µM*	17.1%
CCN(CC(=O)Nc1ccc(NC(C)=O)cc1)C(=O)/C=C/c1ccco1	19.4%	12.0	3.5%	-34.9%
COc1cc(SC)ccc1C(=O)N1CCN(c2ccccc2OC)CC1	-16.0%	-18.3	18.4µM*	?
O=C(Nc1cccc(S(=O)(=O)N2CCCCC2)c1)Nc1ccc(Cl)cc1Cl	-17.9%	-24.1	7.31µM*	?
N#CC1=C(N)Oc2ccc3ccc(O)cc3c2C1c1cccnc1 (configuration not stated)	-9.2%	-1.6	2.4%	-0.3%
Cc1ccc(NC(=O)CSc2nc(N)cc(N)n2)cc1S(=O)(=O)N1CCOCC1	-5.5%	28.6	?	3.66µM*
O=C(O)c1cc(N(Cc2ccccc2O)Cc2ccccc2O)ccc1O	/	7.5	/	/
CN(C)c1ccc(-c2nc3ccccc3c(=O)[nH]2)cc1	1.41µM*	?	21.9%	8.9%
CC(C)CN1CCC(CN2CCNC(=O)C2=O)CC1	-5.7%	-2.2	-1.1%	102.0%
CCCC(=O)NC(c1ccc(C(C)C)cc1)c1ccc2cccnc2c1O (configuration not stated)	-9.4%	-6.8	?	1.3µM*
COc1ccc([C@H]2CC(=O)C=C(c3cc(C)ccc3OC)C2)cc1	10µM*	8.3	?	16.4µM*
Cc1ccc(NC(=O)CC(=O)Nc2ccc(C)cc2C)c(C)c1	16.2%	0.5	9.0%	0.6%
COc1ccc(NC(=O)c2ccc(COc3ccccc3Br)o2)cc1OC	-1.7%	-6.4	11.6µM*	4.6%
CCOC(=O)CC1CCCCN1C(=O)CCCn1nnnc1CN1CCC(C)CC1 (configuration not stated)	-3.9%	-3.4	?	0.3%
COc1ccc(Cc2nnc(NC(=O)C3CC(=O)N(c4ccccc4)C3)s2)cc1OC (configuration not stated)	-4.8%	33.7	6.3%	1.1%
O=C1N=C(N2CCOCC2)S/C1=C\c1ccc(-c2ccccc2Cl)o1	3.8%	24.1	2.91µM*	13µM*
Cc1[nH]c(=O)[nH]c(=O)c1S(=O)(=O)Nc1ccc(F)cc1F	5.4%	-5.4	-12.7%	6.2%
